Assay results as given in PubChem BioAssay AID1159580 (chemical genetic matrix, 2015).
Several values for one entry are separate records, joined by “and”; a condition that tells them apart may be missing. Equal entries are not always repeated. About 2,000 (36%) of roughly 5,500 compounds were called active. About 18% were inconclusive and are not listed. Cut-off read from the data, not from the text of the source: active = normalized growth mostly below about 0.91 (no sharp cut-off); inconclusive = no clear call, values can overlap the other calls; inactive = mostly above about 0.92. The list shows a part of the results.

Test: chemical genetic growth profiling, strain panel (AID 1159580);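 note: tested at 20 µM; growth read once vehicle control cultures reached saturation at 30 °C; 1 = growth at the plate median or of vehicle wells; lower values mean less growth of the strain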
Conditions: S. cerevisiae deletion strains, growth OD

Measured: normalized growth

CCOC(=O)CCC(=O)O[C@H]1[C@H](O[C@@H]2[C@@H](C)[C@H](O[C@H]3C[C@@](C)(OC)[C@@H](O)[C@H](C)O3)[C@@H](C)C(=O)O[C@H](CC)[C@@](C)(O)[C@H](O)[C@@H](C)C(=O)[C@H](C)C[C@@]2(C)O)O[C@H](C)C[C@@H]1N(C)C
inactive: locus YAL021C, strain ccr4, active compounds read low 1.01 | locus YAL026C, strain drs2, active compounds read low 1.02 | locus YAL030W, strain snc1, active compounds read low 0.99 | locus YBL061C, strain skt5, active compounds read low 0.994 | locus YBR009C, strain hhf1, active compounds read low 0.993 | locus YBR021W, strain FUR4, active compounds read low 0.997 | locus YBR023C, strain chs3, active compounds read low 0.999 | locus YBR171W, strain sec66, active compounds read low 1.01 | locus YBR229C, strain ROT2, active compounds read low 0.949 | locus YBR231C, strain swc5, active compounds read low 0.971 | locus YBR279W, strain paf1, active compounds read low 1.01 | locus YCL011C, strain gbp2, active compounds read low 1.01 | locus YCL016C, strain dcc1, active compounds read low 0.992 | locus YCL029C, strain bik1, active compounds read low 0.99 | locus YCL069W, strain vba3, active compounds read low 1 | locus YCR088W, strain abp1, active compounds read low 1.01 | locus YDL005C, strain med2, active compounds read low 0.994 | locus YDL035C, strain GPR1, active compounds read low 0.945 | locus YDL040C, strain nat1, active compounds read low 0.995 | locus YDL074C, strain BRE1, active compounds read low 0.962 | locus YDL101C, strain DUN1, active compounds read low 0.977 | locus YDL134C, strain PPH21, active compounds read low 0.963 | locus YDL185W, strain tfp1, active compounds read low 0.971 | locus YDL192W, strain arf1, active compounds read low 0.985 | locus YDR001C, strain nth1, active compounds read low 1.01 | locus YDR069C, strain doa4, active compounds read low 0.983 | locus YDR101C, strain arx1, active compounds read low 0.953 | locus YDR137W, strain rgp1, active compounds read low 1.01 | locus YDR150W, strain NUM1, active compounds read low 0.988 | locus YDR159W, strain sac3, active compounds read low 0.979 | locus YDR162C, strain NBP2, active compounds read low 0.955 | locus YDR195W, strain ref2 0.956 | locus YDR297W, strain sur2, active compounds read low 1 | locus YDR318W, strain mcm21, active compounds read low 0.996 | locus YDR334W, strain swr1, active compounds read low 1 | locus YDR335W, strain msn5, active compounds read low 0.993 | locus YDR388W, active compounds read low 0.984 | locus YDR392W, strain spt3, active compounds read low 1.03 | locus YDR502C, strain sam2, active compounds read low 0.991 | locus YEL003W, strain gim4, active compounds read low 1.01 | locus YEL037C, strain rad23, active compounds read low 1.01 | locus YEL061C, strain CIN8 (second series), active compounds read low 1.02 | locus YEL061C, strain CIN8, active compounds read low 0.989 | locus YER015W, strain faa2, active compounds read low 0.986 | locus YER016W, strain bim1, active compounds read low 1.01 | locus YER110C, active compounds read low 0.99 | locus YER111C, strain swi4, active compounds read low 0.996 | locus YER155C, strain BEM2 (second series), active compounds read low 0.985 | locus YER155C, strain BEM2, active compounds read low 0.999 | locus YER167W, strain BCK2, active compounds read low 0.999 | locus YFR010W, strain ubp6, active compounds read low 1.03 | locus YGL078C, strain dbp3, active compounds read low 0.994 | locus YGL086W, strain mad1, active compounds read low 0.972 | locus YGL167C, strain pmr1, active compounds read low 1 | locus YGL173C, strain kem1, active compounds read low 1 | locus YGL227W, strain vid30, active compounds read low 1.01 | locus YGL240W, strain doc1, active compounds read low 0.975 | locus YGL248W, strain PDE1, active compounds read low 0.986 | locus YGL253W, strain hxk2, active compounds read low 1.01 | locus YGR135W, strain pre9, active compounds read low 1.05 | locus YGR252W, strain gcn5, active compounds read low 1.07 | locus YHR013C, strain ard1, active compounds read low 0.997 | locus YHR027C, strain rpn1, active compounds read low 1.02 | locus YHR030C, strain SLT2, active compounds read low 0.995 and 1.03 | locus YHR079C, strain IRE1 (second series), active compounds read low 0.962 | locus YHR079C, strain IRE1, active compounds read low 1.04 | locus YHR094C, strain hxt1, active compounds read low 0.985 | locus YHR129C, strain ARP1, active compounds read low 0.986 | locus YHR142W, strain chs7, active compounds read low 1.03 | locus YHR200W, strain rpn10, active compounds read low 0.98 | locus YIL066C, strain RNR3, active compounds read low 0.974 | locus YIL073C, strain SPO22, active compounds read low 1 | locus YIL125W, strain kgd1, active compounds read low 0.985 | locus YIR030C, strain dcg1, active compounds read low 0.997 | locus YJL092W, strain hpr5, active compounds read low 1.01 | locus YJL095W, strain BCK1 (second series), active compounds read low 0.99 | locus YJL095W, strain BCK1, active compounds read low 0.99 and 1.02 | locus YJL115W, strain asf1, active compounds read low 1 | locus YJL129C, strain trk1, active compounds read low 1 | locus YJL134W, strain LCB3, active compounds read low 0.993 | locus YJL154C, strain vps35, active compounds read low 1.01 | locus YJL164C, strain tpk1, active compounds read low 0.999 | locus YJL166W, strain qcr8, active compounds read low 0.993 | locus YJL168C, strain set2, active compounds read low 0.985 | locus YJL187C, strain SWE1 (second series), active compounds read low 0.991 | locus YJR043C, strain POL32, active compounds read low 0.963 | locus YJR066W, strain TOR1, active compounds read low 0.89 | locus YJR075W, strain HOC1, active compounds read low 0.983 | locus YKL009W, strain mrt4, active compounds read low 0.971 | locus YKL068W, active compounds read low 0.987 | locus YKL085W, strain MDH1 (second series), active compounds read low 0.995 | locus YKL085W, strain MDH1, active compounds read low 0.995 | locus YKL160W, strain elf1, active compounds read low 1 | locus YKR001C, strain vps1, active compounds read low 0.981 | locus YKR026C, strain gcn3, active compounds read low 1.01 | locus YKR091W, strain srl3, active compounds read low 1 | locus YLL001W, strain dnm1, active compounds read low 1 | locus YLL026W, active compounds read low 0.991 | locus YLL041C, strain sdh2, active compounds read low 1 | locus YLR027C, strain aat2, active compounds read low 0.986 | locus YLR039C, strain RIC1, active compounds read low 0.932 | locus YLR058C, strain SHM2, active compounds read low 0.975 | locus YLR102C, strain apc9, active compounds read low 0.986 | locus YLR113W, strain HOG1, active compounds read low 1.11 | locus YLR221C, strain rsa3, active compounds read low 1 | locus YLR258W, strain gsy2, active compounds read low 0.983 | locus YLR262C, strain YPT6 (second series), active compounds read low 1.04 | locus YLR262C, strain YPT6, active compounds read low 0.885 | locus YLR268W, strain sec22, active compounds read low 0.97 | locus YLR320W, strain mms22, active compounds read low 0.996 | locus YLR330W, strain CHS5, active compounds read low 0.985 | locus YLR342W, strain FKS1 (second series), active compounds read low 0.985 | locus YLR342W, strain FKS1, active compounds read low 0.985 | locus YLR357W, strain rsc2, active compounds read low 0.982 | locus YLR370C, strain arc18, active compounds read low 1.02 | locus YLR371W, strain rom2, active compounds read low 0.992 | locus YLR384C, strain iki3, active compounds read low 0.981 | locus YLR418C, strain cdc73, active compounds read low 1.01 | locus YML016C, strain PPZ1, active compounds read low 0.987 | locus YML032C, strain rad52, active compounds read low 0.982 | locus YML120C, strain ndi1, active compounds read low 0.995 | locus YML124C, strain tub3, active compounds read low 0.988 | locus YMR058W, strain fet3, active compounds read low 1.01 | locus YMR078C, strain ctf18, active compounds read low 0.983 | locus YMR125W, strain sto1, active compounds read low 1.01 | locus YMR129W, active compounds read low 0.993 | locus YMR205C, strain PFK2, active compounds read low 0.99 | locus YMR223W, strain ubp8, active compounds read low 1.03 | locus YMR231W, strain pep5, active compounds read low 0.998 | locus YMR263W, strain SAP30, active compounds read low 0.984 | locus YMR307W, strain GAS1, active compounds read low 0.97 | locus YNL067W, strain RPL9B, active compounds read low 0.992 | locus YNL071W, strain lat1, active compounds read low 0.996 | locus YNL153C, strain GIM3, active compounds read low 0.983 | locus YNL183C, strain NPR1, active compounds read low 0.981 | locus YNL209W, strain ssb2, active compounds read low 0.991 | locus YNL233W, strain BNI4, active compounds read low 0.988 | locus YNL248C, strain rpa49, active compounds read low 1.04 | locus YNL250W, strain rad50, active compounds read low 0.99 | locus YNL271C, strain bni1, active compounds read low 0.997 | locus YNL298W, strain CLA4, active compounds read low 0.99 | locus YNL307C, strain MCK1, active compounds read low 0.989 | locus YNL322C, strain KRE1 (second series), active compounds read low 0.988 | locus YNL322C, strain KRE1, active compounds read low 0.995 | locus YNR049C, strain mso1, active compounds read low 0.988 | locus YNR052C, strain pop2, active compounds read low 1 | locus YOL012C, strain htz1 0.719 | locus YOL147C, strain pex11, active compounds read low 0.995 | locus YOR001W, strain rrp6, active compounds read low 1 | locus YOR061W, strain CKA2, active compounds read low 0.966 | locus YOR069W, strain VPS5, active compounds read low 0.991 | locus YOR070C, strain gyp1, active compounds read low 0.991 | locus YOR080W, strain dia2, active compounds read low 0.978 | locus YOR083W, strain WHI5, active compounds read low 1.02 | locus YOR106W, strain vam3, active compounds read low 0.989 | locus YOR136W, strain idh2, active compounds read low 0.982 | locus YOR144C, strain elg1, active compounds read low 0.987 | locus YOR184W, strain ser1, active compounds read low 0.98 | locus YOR231W, strain MKK1, active compounds read low 1.07 | locus YOR265W, strain rbl2, active compounds read low 0.984 | locus YOR270C, strain vph1, active compounds read low 1.03 | locus YOR290C, strain snf2, active compounds read low 1.03 | locus YOR316C, strain cot1, active compounds read low 0.975 | locus YPL051W, strain arl3, active compounds read low 0.988 | locus YPL078C, strain atp4, active compounds read low 0.991 | locus YPL106C, strain sse1, active compounds read low 0.986 | locus YPL240C, strain hsp82, active compounds read low 1.01 | locus YPL241C, strain CIN2, active compounds read low 0.979 | locus YPL256C, strain CLN2, active compounds read low 1.05 | locus YPR119W, strain clb2, active compounds read low 0.988 | locus YPR141C, strain kar3, active compounds read low 0.987 | locus YPR163C, strain tif3, active compounds read low 0.989 | locus YPR167C, strain met16, active compounds read low 0.991 | strain wtn01, active compounds read low 0.99
